Holding throughout (experiment): DAPPL (digital affinity profiling via proximity ligation, sequencing); 10 mM Tris-HCl pH 7.5, 50 mM NaCl, 1 mM DTT, 4% glycerol, room temperature, 30 min; GST-TFs on glutathione beads, 16-mer random dsDNA library, 0.1% formaldehyde crosslink after washing; high values mean tight binding
For one assay, the target named is T1, FEV (Homo sapiens, UniProt Q99581 1-238).
T1 sequence: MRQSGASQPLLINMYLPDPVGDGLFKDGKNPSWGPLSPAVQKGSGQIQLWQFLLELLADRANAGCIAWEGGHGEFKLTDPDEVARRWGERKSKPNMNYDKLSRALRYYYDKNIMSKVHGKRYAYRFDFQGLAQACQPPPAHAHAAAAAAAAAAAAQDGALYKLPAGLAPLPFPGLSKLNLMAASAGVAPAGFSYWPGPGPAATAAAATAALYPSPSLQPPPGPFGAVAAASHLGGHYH
As to conditions: protein: recombinant; tags: N-terminal GST; dsDNA, one strand shown. The essentials:
(§1)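 Binding signal is each hexamer's read frequency for a factor divided by its frequency in the tag-only sample. The factors were GST-fused human transcription factors from yeast, captured on glutathione beads, DNA-barcoded and pooled with that sample. Pools were incubated with 200 nmole of a random double-stranded 16-mer DNA library in Tris/NaCl/DTT/glycerol buffer at room temperature for 30 min, then washed, crosslinked with 0.1% formaldehyde, proximity-ligated with BsaI/T4 ligase (1 h, 37 °C), PCR-amplified and sequenced on an Illumina NextSeq500.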

A further assay has as its target ETV5 (Homo sapiens, UniProt P41161 1-510). As to conditions: protein: recombinant; tags: N-terminal GST; dsDNA, one strand shown. The essentials: as §1
The target in another assay is HSF1 (Homo sapiens, UniProt Q00613 1-529). The following applies: protein: recombinant; tags: N-terminal GST; chain copies: 3; dsDNA, one strand shown. The essentials: as §1
The next assay concerns the target T2, SPIC (Homo sapiens, UniProt Q8N5J4 1-248).
T2 sequence: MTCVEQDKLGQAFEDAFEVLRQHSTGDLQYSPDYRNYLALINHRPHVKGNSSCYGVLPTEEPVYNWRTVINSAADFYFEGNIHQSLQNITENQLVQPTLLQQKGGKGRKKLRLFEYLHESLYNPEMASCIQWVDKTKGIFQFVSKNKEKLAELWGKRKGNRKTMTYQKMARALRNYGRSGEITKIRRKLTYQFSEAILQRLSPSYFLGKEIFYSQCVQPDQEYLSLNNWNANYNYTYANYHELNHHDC
The following applies: protein: recombinant; tags: N-terminal GST; dsDNA, one strand shown. In a few lines:
as §1

In the next assay the target is ELF4 (Homo sapiens, UniProt Q99607 1-663). As to conditions: protein: recombinant; tags: N-terminal GST; dsDNA, one strand shown. The essentials:
as §1

The target of a further assay is T3, ELK4 (Homo sapiens, UniProt P28324-2 1-405).
T3 sequence: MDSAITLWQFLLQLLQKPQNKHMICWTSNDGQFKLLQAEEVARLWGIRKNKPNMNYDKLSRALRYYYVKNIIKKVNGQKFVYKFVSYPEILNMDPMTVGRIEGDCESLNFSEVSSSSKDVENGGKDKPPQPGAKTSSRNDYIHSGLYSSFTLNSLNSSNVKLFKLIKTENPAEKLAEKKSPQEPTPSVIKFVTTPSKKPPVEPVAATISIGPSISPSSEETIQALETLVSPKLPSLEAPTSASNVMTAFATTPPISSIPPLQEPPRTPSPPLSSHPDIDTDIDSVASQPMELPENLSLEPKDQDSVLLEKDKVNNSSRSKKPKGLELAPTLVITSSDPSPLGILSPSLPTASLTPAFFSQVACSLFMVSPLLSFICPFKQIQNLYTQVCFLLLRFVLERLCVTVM
As to conditions: protein: recombinant; tags: N-terminal GST; dsDNA, one strand shown. In a few lines:
as §1

Another assay concerns the target T4, ETV2 (Homo sapiens, UniProt O00321 1-342).
T4 sequence: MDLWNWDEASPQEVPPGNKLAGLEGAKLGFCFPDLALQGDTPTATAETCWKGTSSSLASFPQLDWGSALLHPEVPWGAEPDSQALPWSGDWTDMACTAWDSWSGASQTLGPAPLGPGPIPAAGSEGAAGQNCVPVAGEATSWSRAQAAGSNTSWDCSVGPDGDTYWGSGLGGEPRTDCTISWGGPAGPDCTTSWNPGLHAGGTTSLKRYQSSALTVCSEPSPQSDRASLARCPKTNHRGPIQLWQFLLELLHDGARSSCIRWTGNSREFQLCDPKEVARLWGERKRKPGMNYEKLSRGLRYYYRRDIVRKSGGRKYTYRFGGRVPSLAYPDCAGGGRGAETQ
The following applies: protein: recombinant; tags: N-terminal GST; dsDNA, one strand shown. In a few lines: as §1

A further assay has as its target T5, ELF3 (Homo sapiens, UniProt P78545 1-371).
T5 sequence: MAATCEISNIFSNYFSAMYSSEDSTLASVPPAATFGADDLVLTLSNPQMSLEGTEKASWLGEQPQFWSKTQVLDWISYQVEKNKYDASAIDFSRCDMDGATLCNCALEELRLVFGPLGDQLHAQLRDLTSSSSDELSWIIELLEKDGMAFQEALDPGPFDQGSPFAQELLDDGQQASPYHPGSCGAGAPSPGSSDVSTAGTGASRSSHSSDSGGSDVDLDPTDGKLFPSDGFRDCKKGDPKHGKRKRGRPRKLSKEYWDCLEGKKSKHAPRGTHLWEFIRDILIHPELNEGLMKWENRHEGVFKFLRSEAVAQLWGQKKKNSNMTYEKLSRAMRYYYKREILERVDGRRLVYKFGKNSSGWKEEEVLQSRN
As to conditions: protein: recombinant; tags: N-terminal GST; dsDNA, one strand shown. In a few lines:
as §1

The target in the next assay is CRX (Homo sapiens, UniProt O43186 1-299). As to conditions: protein: recombinant; tags: N-terminal GST; dsDNA, one strand shown. The essentials:
as §1

In a further assay the target is ETV1 (Homo sapiens, UniProt P50549 1-477). The following applies: protein: recombinant; tags: N-terminal GST; dsDNA, one strand shown. The essentials:
as §1

A further assay concerns the target T6, ERF (Homo sapiens, UniProt P50548 1-548).
T6 sequence: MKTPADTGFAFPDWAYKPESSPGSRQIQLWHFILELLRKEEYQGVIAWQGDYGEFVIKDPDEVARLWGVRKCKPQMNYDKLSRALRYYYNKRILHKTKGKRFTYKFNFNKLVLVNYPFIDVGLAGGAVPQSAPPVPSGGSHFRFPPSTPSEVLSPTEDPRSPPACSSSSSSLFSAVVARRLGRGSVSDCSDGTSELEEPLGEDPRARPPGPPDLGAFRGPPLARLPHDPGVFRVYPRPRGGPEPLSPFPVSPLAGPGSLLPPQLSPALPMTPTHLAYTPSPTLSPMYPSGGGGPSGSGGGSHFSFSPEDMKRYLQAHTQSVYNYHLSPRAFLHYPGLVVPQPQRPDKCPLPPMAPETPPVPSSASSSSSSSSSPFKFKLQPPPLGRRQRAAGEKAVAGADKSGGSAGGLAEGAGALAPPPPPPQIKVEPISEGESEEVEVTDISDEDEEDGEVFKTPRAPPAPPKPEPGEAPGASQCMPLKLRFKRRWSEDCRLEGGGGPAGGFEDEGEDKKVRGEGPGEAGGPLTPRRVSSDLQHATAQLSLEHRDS
As to conditions: protein: recombinant; tags: N-terminal GST; dsDNA, one strand shown. In a few lines: as §1

For the next assay, the target named is T7, ETV3L (Homo sapiens, UniProt Q6ZN32 1-361).
T7 sequence: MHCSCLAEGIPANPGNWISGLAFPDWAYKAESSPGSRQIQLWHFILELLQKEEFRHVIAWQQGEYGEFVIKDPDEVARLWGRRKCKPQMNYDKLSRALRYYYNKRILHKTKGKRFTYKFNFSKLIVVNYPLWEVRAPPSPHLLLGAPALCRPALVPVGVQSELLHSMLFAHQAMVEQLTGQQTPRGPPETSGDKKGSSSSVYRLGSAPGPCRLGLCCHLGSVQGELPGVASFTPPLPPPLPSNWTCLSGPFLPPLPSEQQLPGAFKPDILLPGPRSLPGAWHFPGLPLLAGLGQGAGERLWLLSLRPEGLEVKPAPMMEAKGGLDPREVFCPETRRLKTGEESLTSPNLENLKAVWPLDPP
The following applies: protein: recombinant; tags: N-terminal GST; dsDNA, one strand shown. In a few lines:
as §1

The target in the next assay is T8, ETS2 (Homo sapiens, UniProt P15036 1-469).
T8 sequence: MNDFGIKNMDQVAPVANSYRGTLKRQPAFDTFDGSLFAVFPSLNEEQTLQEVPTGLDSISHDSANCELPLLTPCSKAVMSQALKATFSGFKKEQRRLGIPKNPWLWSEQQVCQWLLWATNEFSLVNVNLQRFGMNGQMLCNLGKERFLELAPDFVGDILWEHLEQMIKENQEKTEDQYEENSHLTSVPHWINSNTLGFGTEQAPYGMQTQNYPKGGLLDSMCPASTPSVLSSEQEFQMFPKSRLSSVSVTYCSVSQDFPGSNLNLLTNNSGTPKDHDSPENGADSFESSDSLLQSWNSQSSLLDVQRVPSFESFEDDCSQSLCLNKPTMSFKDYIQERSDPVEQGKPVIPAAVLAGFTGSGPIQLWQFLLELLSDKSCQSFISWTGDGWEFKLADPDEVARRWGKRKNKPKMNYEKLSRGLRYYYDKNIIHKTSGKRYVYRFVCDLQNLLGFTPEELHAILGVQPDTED
The following applies: protein: recombinant; tags: N-terminal GST; dsDNA, one strand shown. In a few lines:
as §1

In another assay the target is T9, SPDEF (Homo sapiens, UniProt O95238 1-335).
T9 sequence: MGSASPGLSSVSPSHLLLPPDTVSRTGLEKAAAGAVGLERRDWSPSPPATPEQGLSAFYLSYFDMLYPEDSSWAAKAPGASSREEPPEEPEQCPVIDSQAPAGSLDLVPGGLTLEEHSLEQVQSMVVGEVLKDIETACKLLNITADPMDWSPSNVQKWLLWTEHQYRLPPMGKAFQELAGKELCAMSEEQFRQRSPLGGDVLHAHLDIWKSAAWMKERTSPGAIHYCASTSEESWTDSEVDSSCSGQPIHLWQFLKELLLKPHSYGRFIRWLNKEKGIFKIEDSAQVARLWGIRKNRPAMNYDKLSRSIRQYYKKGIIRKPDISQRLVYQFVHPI
As to conditions: protein: recombinant; tags: N-terminal GST; dsDNA, one strand shown. In a few lines: as §1

A further assay has as its target T10, ETV7 (Homo sapiens, UniProt Q9Y603 1-341).
T10 sequence: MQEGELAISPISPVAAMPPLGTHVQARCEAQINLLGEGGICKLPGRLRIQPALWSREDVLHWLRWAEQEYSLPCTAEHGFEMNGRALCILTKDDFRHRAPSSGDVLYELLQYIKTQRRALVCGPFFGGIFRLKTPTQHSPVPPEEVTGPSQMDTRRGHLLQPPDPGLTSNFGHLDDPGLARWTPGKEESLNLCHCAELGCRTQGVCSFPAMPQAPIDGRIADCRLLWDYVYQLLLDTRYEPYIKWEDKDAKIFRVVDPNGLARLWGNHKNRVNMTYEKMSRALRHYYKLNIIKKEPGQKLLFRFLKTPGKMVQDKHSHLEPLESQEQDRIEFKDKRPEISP
As to conditions: protein: recombinant; tags: N-terminal GST; dsDNA, one strand shown. In a few lines:
as §1

A further assay has as its target T11, ELF5 (Homo sapiens, UniProt Q9UKW6-2 1-255).
T11 sequence: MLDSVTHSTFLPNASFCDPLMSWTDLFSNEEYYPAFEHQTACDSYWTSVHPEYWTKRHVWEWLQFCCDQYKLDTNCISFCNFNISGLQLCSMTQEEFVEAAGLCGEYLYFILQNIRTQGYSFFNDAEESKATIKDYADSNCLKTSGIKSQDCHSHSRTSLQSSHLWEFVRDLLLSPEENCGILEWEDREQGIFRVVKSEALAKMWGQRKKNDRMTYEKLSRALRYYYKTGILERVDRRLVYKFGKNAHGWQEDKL
The following applies: protein: recombinant; tags: N-terminal GST; dsDNA, one strand shown. The essentials:
as §1

A further assay concerns the target T12, ETV3 (Homo sapiens, UniProt P41162-2 1-143).
T12 sequence: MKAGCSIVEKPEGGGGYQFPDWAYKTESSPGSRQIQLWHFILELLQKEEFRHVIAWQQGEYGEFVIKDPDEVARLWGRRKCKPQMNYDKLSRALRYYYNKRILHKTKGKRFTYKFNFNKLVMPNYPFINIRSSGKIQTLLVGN
As to conditions: protein: recombinant; tags: N-terminal GST; dsDNA, one strand shown. The essentials: as §1

In another assay the target is ETV6 (Homo sapiens, UniProt P41212 1-452). As to conditions: protein: recombinant; tags: N-terminal GST; dsDNA, one strand shown. The essentials:
as §1

Binding signal data for one sequence are collected here from publication PMC7862700, “An all-to-all approach to the identification of sequence-specific readers for epigenetic DNA modifications on cytosine”.

HSF1, sequence (Q00613 whole entry): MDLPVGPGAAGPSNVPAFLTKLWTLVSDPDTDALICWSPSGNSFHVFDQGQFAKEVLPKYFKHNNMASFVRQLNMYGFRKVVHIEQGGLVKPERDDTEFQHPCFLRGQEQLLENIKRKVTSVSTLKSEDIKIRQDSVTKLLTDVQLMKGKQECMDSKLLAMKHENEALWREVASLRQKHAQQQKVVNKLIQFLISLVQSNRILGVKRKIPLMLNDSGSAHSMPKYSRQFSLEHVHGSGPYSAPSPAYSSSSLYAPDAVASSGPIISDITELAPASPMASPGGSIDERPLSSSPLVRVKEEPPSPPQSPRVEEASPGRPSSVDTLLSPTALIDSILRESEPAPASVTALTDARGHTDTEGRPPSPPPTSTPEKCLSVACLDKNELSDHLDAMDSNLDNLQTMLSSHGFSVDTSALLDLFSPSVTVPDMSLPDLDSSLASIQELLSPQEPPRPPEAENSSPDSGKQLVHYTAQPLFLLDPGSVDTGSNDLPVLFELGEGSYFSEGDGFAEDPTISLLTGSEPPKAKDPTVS
ETV5, sequence (P41161 whole entry): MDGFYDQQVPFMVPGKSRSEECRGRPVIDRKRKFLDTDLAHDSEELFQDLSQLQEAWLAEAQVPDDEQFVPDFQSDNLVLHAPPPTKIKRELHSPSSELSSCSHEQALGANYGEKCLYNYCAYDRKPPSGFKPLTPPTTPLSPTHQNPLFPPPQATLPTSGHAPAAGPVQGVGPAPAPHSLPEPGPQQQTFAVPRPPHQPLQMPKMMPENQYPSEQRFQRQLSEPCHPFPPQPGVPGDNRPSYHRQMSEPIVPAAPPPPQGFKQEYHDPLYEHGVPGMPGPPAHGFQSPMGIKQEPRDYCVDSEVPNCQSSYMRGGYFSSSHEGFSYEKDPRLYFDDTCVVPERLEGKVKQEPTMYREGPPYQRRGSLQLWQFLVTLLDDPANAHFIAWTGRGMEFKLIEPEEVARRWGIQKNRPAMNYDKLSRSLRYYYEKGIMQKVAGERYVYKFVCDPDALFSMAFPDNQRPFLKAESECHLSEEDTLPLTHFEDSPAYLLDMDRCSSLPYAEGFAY
CRX, sequence (O43186 whole entry): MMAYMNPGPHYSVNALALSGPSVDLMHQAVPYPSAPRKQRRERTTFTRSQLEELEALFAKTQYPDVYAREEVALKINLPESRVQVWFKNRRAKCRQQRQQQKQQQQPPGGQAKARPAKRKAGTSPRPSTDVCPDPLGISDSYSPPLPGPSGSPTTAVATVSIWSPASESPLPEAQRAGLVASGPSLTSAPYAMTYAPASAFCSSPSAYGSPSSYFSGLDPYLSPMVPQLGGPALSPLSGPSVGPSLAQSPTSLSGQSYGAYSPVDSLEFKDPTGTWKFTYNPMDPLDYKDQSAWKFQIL
ETV1, sequence (P50549 whole entry): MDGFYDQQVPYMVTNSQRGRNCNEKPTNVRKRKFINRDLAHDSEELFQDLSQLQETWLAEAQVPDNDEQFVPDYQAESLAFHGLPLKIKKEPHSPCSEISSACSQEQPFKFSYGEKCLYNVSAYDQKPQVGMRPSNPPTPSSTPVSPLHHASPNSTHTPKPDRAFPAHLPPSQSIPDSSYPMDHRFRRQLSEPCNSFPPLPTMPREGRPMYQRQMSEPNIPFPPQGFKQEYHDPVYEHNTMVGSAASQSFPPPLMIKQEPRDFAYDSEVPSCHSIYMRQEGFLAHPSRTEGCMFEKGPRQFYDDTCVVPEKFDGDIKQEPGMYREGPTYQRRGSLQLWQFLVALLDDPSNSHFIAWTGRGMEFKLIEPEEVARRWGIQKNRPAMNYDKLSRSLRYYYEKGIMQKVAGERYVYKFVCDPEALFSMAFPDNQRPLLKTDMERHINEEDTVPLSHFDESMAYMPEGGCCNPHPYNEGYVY
ETV6, sequence (P41212 whole entry): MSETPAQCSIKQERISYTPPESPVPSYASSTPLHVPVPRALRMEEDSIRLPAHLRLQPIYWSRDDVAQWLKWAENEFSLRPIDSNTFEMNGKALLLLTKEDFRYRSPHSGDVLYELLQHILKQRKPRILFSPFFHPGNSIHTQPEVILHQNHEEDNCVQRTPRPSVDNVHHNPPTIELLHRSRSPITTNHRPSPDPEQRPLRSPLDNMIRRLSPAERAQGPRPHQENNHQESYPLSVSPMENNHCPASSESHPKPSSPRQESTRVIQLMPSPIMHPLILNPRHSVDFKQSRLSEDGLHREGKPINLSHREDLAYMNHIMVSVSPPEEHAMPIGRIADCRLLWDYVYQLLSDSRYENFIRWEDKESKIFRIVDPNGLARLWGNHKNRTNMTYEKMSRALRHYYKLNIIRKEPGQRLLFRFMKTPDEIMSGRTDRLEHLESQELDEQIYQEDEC
ELF4, sequence (Q99607 whole entry): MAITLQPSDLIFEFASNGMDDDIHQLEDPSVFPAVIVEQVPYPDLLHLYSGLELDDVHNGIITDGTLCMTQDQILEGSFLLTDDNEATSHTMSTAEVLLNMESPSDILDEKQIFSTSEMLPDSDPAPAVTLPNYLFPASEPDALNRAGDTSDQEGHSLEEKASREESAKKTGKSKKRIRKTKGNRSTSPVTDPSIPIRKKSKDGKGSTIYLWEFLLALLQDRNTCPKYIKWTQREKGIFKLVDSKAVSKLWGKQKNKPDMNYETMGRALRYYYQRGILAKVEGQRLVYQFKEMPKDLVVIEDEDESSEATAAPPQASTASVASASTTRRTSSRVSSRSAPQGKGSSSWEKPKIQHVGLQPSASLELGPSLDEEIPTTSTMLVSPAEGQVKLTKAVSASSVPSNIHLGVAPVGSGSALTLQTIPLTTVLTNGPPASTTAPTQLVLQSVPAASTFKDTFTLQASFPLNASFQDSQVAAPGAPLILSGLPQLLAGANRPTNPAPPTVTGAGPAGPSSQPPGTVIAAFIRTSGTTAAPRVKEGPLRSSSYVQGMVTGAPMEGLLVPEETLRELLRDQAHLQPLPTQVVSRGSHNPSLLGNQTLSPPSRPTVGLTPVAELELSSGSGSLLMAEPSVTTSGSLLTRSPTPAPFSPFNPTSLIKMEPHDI

For the sequence TTACTT, the binding signal with FEV is 1.55 fold enrichment (6-mer frequency, TF over GST control); with ETV5 it was 1.53 fold enrichment (6-mer frequency, TF over GST control); with HSF1, 1.41 fold enrichment (6-mer frequency, TF over GST control); with SPIC it was 1.33 fold enrichment (6-mer frequency, TF over GST control); in the assay with ELF4 it was 1.46 fold enrichment (6-mer frequency, TF over GST control); with ELK4, 1.33 fold enrichment (6-mer frequency, TF over GST control). The binding signal in the assay with ETV2 is 1.66 fold enrichment (6-mer frequency, TF over GST control); with ELF3, 1.75 fold enrichment (6-mer frequency, TF over GST control); with CRX, 1.95 fold enrichment (6-mer frequency, TF over GST control); with ETV1 it was 1.55 fold enrichment (6-mer frequency, TF over GST control); with ERF, 1.49 fold enrichment (6-mer frequency, TF over GST control); with ETV3L, 1.37 fold enrichment (6-mer frequency, TF over GST control). Also, the binding signal was 1.48 fold enrichment (6-mer frequency, TF over GST control) in the assay with ETS2; 1.45 fold enrichment (6-mer frequency, TF over GST control) with SPDEF; 1.43 fold enrichment (6-mer frequency, TF over GST control) with ETV7; 1.54 fold enrichment (6-mer frequency, TF over GST control) with ELF5; 1.58 fold enrichment (6-mer frequency, TF over GST control) with ETV3; 1.62 fold enrichment (6-mer frequency, TF over GST control) with ETV6.
